Bioassay records (PubChem)
Only some compounds are listed: those with a hit (about 4% of all), similar ones and a draw of the others.
Bst PK mod: Pyruvate Kinase | purified pyruvate kinase, luminescence ATP production; ribose 5-phosphate activator present at AC10 | Potency, µM | AID 361, 2006 | hit rate 1.2% among 51,000; in the data active means potency below about 11 µM; inconclusive means mostly about 12 µM to 25 µM;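 the screen sought inhibitors and activators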;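 further: scaled between full activation by ribose 5 phosphate and full inhibition by luteolin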
HEK293 cAMP ctrl: qHTS Assay for Agonists of the Thyroid Stimulating Hormone Receptor: Activators of Intracellular cAMP Concentrations in Parental HEK 293; parental HEK293 CNG cAMP sensor, membrane potential fluorescence; Potency, µM (highest dose often 57.1 µM), for inactives: top-dose activation, most hits filed as activators; hit rate 2.5% among 73,000; active means well fitted activation curve with a large enough effect; inconclusive means small, poorly fitted or top-dose-only effect; inactive means no such curve, though single readings can be large or run the other way; further: % of control where 0% means no effect; nearly all actives have a fitted effect of over 55% in size
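Parental HEK 293 cells stably expressing a modified CNG channel (no TSHR) report cAMP rise as membrane depolarization. Membrane potential dye with 100 uM RO 20-1724 was loaded for 60 min at room temperature, then compound added for 30 min; fluorescence read at 590 nm.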
TSHR ag: qHTS Assay for Agonists of the Thyroid Stimulating Hormone Receptor; Thyrotropin receptor (Homo sapiens), P16473; Potency, µM (highest dose often 57.1 µM), for the others: at the top dose activation, hits mostly activators; hit rate 0.48% among 73,000; HEK293-CNG-TSHR cells (CNG channel as cAMP sensor), membrane potential dye, cAMP; AID 926, 2007; active means well fitted activation curve with a large enough effect in the main read-out, with a control signal flat, not every such curve was filed as active; inconclusive means small, poorly fitted or top-dose-only effect, or a change in a side signal; inactive means no such curve, though single readings can be large or run the other way; % of control where 0% means no effect;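 further: the control signal comes from parental cells without the receptor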
Target sequence (P16473 whole entry, looked up): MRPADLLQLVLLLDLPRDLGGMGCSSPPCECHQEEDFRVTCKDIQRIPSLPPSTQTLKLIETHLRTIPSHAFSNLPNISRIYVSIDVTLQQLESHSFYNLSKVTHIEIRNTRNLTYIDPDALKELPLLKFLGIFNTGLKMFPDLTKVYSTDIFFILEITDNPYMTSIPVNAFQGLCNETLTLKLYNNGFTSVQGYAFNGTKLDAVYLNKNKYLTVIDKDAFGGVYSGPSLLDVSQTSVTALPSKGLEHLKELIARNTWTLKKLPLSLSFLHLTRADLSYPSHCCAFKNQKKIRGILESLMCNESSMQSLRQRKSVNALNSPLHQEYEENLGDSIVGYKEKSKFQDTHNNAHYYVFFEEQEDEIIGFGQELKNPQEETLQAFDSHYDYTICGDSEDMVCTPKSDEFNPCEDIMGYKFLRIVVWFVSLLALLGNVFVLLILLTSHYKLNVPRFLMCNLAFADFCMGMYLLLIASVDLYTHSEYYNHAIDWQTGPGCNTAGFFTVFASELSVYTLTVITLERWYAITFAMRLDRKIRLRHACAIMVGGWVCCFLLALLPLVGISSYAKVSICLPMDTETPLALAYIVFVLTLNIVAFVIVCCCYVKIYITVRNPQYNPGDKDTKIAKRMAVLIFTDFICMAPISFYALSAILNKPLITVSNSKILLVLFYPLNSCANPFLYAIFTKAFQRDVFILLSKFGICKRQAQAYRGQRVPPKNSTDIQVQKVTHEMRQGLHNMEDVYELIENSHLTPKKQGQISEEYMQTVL
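HEK 293 cells stably expressing TSHR and a modified CNG channel, with CNG-only parental cells as counterscreen, were preloaded 60 min at room temperature with membrane potential dye containing 100 uM RO 20-1724. Compound exposure was 30 min, and depolarization was read as fluorescence at 590 nm.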
GBA mod: Glucocerebrosidase. purified enzyme, resorufin glucoside fluorescence (screen aimed at inhibitors), 20 min. Potency, µM. hit rate 1.1% among 48,000. Lysosomal acid glucosylceramidase (Homo sapiens), P04062; in the data active means potency below about 15 µM; inconclusive means mostly about 16 µM to 33 µM;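 further: the screen sought inhibitors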
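Compounds titrated against 0.2 nM normal enzyme, 30 uM resorufin beta-D-glucopyranoside substrate, citrate/phosphate buffer with taurocholate and tween-20, pH 5.9. Reaction ran 20 min at room temperature; fluorescence (Ex 548/Em 600) gave AC50.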
* = called active by the depositor; i = inactive; ? = inconclusive; nt = no result shown; [ ] = another dose, or the depositor's remark. Potency means the concentration at half of the fitted maximal effect.

SMILES | Bst PK mod | HEK293 cAMP ctrl | TSHR ag | GBA mod
CC(=O)N1CCC2(CCCN(C(c3ccccc3)c3ccccc3)C2)CC1 | nt | 15.8µM* | ? | nt
Cn1c(=O)c2c(nc(CN3CCc4ccccc4C3)n2Cc2cccc(Cl)c2)n(C)c1=O | nt | 15.4% | 19.4% | nt
Cc1cccc(OCc2nnc(SCC(=O)c3ccccc3)o2)c1 | >57 | 3.98µM* | ? | >76.9
Cc1nc2ccccc2n1S(=O)(=O)c1ccc(S(=O)(=O)N2CCCCCC2)cc1 | >57 | 1.9% | -1.5% | >76.9
COCCNC(=O)c1ccc(NS(=O)(=O)c2cc(C)ccc2C)cc1 | i | 1.0% | 0.0% | 7.13*
Cc1nn(-c2ccccc2)c2c1/C(=N/O)CC(C)(C)C2 | >57 | 25.1µM* | ? | >76.9
Cc1nn(-c2ccccc2C(=O)O)c(=O)c2ccccc12 | >57 | -3.2% | 10µM* | >76.9
Cc1ccc2c(c1)N(CC(=O)N1CCN(c3nc4ccccc4s3)CC1)C(=O)C(C)O2 (stereo unspecified) | >57 | 6.31µM* | ? | >76.9
O=C(O)CC[C@]1(C(=O)O)CCC(=O)c2ccccc21 | nt | 10.2%[11.4 µM] | 1.5%[11.4 µM] | nt
CC(C)CC(c1nnnn1Cc1ccco1)N1CCN(C2CCCC2)CC1 (stereo unspecified) | >57 | 3.16µM* | ? | >76.9
COC(=O)N1CCC2(CC1)CN(C(c1ccccc1)c1ccccc1)C2 | nt | 30.0% | 18.5% | nt
COCCOC(=O)c1c(C)oc2ccc(NS(=O)(=O)c3ccccc3)cc12 | >57 | 9.8% | 7.1% | >76.9
COC(=O)C1=C(C)NC(C)=C(C(=O)OC)C1C1CC=CCC1 (stereo unspecified) | nt | 20.6% | 20µM* | nt
CCCn1c(NC(=O)c2ccccc2)nc2ccccc21 | >57 | ? | ? | >76.9
COCCn1nnnc1C(c1ccc(OC)c(OC)c1)N1CCN(c2nc3ccccc3s2)CC1 (stereo unspecified) | >57 | 8.0% | 13.6% | 5.98*
CCCc1cc(COC)c(C#N)c(=O)[nH]1 | nt | 2.7%[11.4 µM] | -0.6%[11.4 µM] | nt
Cc1noc(C)c1C(=O)N1CCC[C@@]2(CCN(C(c3ccccc3)c3ccccc3)C2)C1 | nt | 9.2% | 5.6% | nt
O=C(O)c1[nH]c2c([N+](=O)[O-])cc([N+](=O)[O-])cc2c1C(=O)O | nt | 18.2%[11.4 µM] | 9.3%[11.4 µM] | nt
CCCn1cnc2c(SCC(=O)O)nc(N)nc21 | nt | 3.6%[11.4 µM] | 6.6%[11.4 µM] | nt
Cc1ccc(S(=O)(=O)c2c(C)nn(C(C)(C)C)c2OC(=O)c2ccco2)cc1 | >57 | 3.9% | 9.8% | nt
CC(c1ccco1)N(C(=O)CSc1ccc(Br)cc1)c1ccccn1 (stereo unspecified) | >57 | 25.1µM* | ? | >76.9
CCCC[C@@H]1C[C@H]1C(NC(=O)c1ccccc1)c1ccc(C(F)(F)F)cc1 (stereo partly specified) | nt | 3.16µM* | ? | nt
COC(=O)N1CCC[C@@]2(CCN(C(=O)Nc3cccc(F)c3)C2)C1 | nt | 7.94µM* | ? | nt
FC(F)(F)c1ccccc1-c1cncnc1NCCN1CCOCC1 | nt | 9.3% | -2.1% | nt
Cc1cc(Cc2cc(C)c(N)cc2N)c(N)cc1N | nt | 0.2%[11.4 µM] | 2.7%[11.4 µM] | nt
SMILES | Bst PK mod | HEK293 cAMP ctrl | TSHR ag | GBA mod
CC(=O)C=NCC(=O)O | nt | 2.4%[11.4 µM] | 6.2%[11.4 µM] | nt
Cc1ccn2cc(C(=O)Nc3ccc4c(c3)OCCO4)nc2c1 | 7* | 5.6% | 4.3% | >76.9
COc1ccc(-c2csc(C3=C(O)CN(Cc4ccc(S(N)(=O)=O)cc4)C3=N)n2)cc1OC | >57 | -6.5% | -1.5%[11.4 µM] | >76.9
CCc1cc(-c2[nH]ncc2-c2ccc3c(c2)OCO3)c(O)cc1O | >57 | 25.1µM* | ? | >76.9
CCCCN1CSC(=S)N(Cc2ccccc2)C1 | nt | 5.3%[11.4 µM] | -1.0%[11.4 µM] | nt
Cc1cc(C(=O)NCCCn2ccnc2)sc1-c1ccccc1 | >57 | 12.5% | 15.0% | 10.6*
CCOC(=O)C1CCN(c2ncnc3c2oc2ccc(Cl)cc23)CC1 | ? | 25.1µM* | ? | 13.3*
Nc1nc(N)c2nn(-c3ccc(C(=O)O)cc3)nc2n1 | nt | -2.0%[11.4 µM] | -1.8%[11.4 µM] | nt
N=C1CCC[C@@H]1C(=S)SCCC(N)=O | nt | 2.3%[11.4 µM] | -3.4%[11.4 µM] | nt
COC(=O)c1oc2ccc(Br)cc2c1-n1cccc1 | >57 | 31.6µM* | ? | >76.9
CCC(c1nnnn1Cc1ccco1)N(Cc1cc2cc(C)cc(C)c2[nH]c1=O)CC1CCCO1 (stereo unspecified) | nt | 20µM* | ? | >76.9
CC(C)NS(=O)(=O)c1ccc(OCC(=O)Nc2ccc3c(c2)OCO3)c(Cl)c1 | >57 | -8.2% | -15.5% | >76.9
CC12CC[C@@H]3c4ccc(OP(=O)(O)O)cc4CCC3C1CCC2=O (stereo partly specified) | nt | -7.0%[11.4 µM] | -2.3%[11.4 µM] | nt
COc1ccc(C2C(C(=O)N3CC(C)CC(C)C3)c3ccccc3C(=O)N2C)cc1 (stereo unspecified) | >57 | 15.8µM* | ? | >76.9
Cc1nc2c3cnn(-c4ccccc4)c3ncn2n1 | nt | 11.0% | -0.9% | >76.9
O=C1CSC(c2cn(-c3ccccc3)nc2-c2cccs2)N1CC1CCCO1 (stereo unspecified) | >57 | 9.9% | 10µM* | >76.9
CCCc1cc2c(c(=O)o1)C(O)C1OC1C2=O (stereo unspecified) | nt | -6.0%[11.4 µM] | -11.2%[11.4 µM] | nt
Cc1cc(C#N)c(C)n1-c1cc(C(F)(F)F)ccc1N1CCOCC1 | >57 | 12.6µM* | ? | i
O=C(O)C(Cc1cccs1)C(=O)O | nt | -3.0%[11.4 µM] | 0.6%[11.4 µM] | nt
Cc1cc(N2CCOCC2)nc2cc(O)ccc12 | nt | 6.31µM* | ? | nt
Cc1ccc(C(=O)Nc2nc3ccccc3c(=O)s2)cc1 | 6.81* | 11.9% | 4.7% | >76.9
CC(C)CCC[C@@H](C)[C@@H]1CC[C@@H]2[C@H]3CC[C@H]4C[C@@H](N)CC[C@@]4(C)[C@@H]3CC[C@]21C | nt | 3.6%[11.4 µM] | -3.4%[11.4 µM] | nt
Cc1cn2nc(N)c3ccccc3c2n1 | 8.84* | 12.9% | 1.7% | >76.9
NC1=C2NC=N[C@@H]2N(C/C=C\c2ccccc2)C=N1 | nt | -2.8%[11.4 µM] | -1.7%[11.4 µM] | nt
O=S(=O)(c1ccccc1)N1CCC2(CC1)CN(c1ccncc1)C2 | nt | 3.4% | 4.5% | nt
SMILES | Bst PK mod | HEK293 cAMP ctrl | TSHR ag | GBA mod
COC(=O)c1ccc(OC)c(CSc2nnc(COc3ccccc3)o2)c1 | >57 | 12.6µM* | ? | >76.9
CCO[P@]1(=O)OC[C@@H]2O[C@H](n3cnc4c(N)ncnc43)[C@H](O)[C@@H]2O1 | nt | 11.4%[11.4 µM] | 0.0%[11.4 µM] | nt
Cc1ccc(C)c(Cn2nnc3c(=O)[nH]c(C4CCCN(C(=O)C5CCCCC5)C4)nc32)c1 (stereo unspecified) | >57 | 20µM* | ? | ?
Cc1ccc(S(=O)(=O)NCCCOC(=O)Nc2ccncc2)cc1 | >57 | 6.0% | 5.1% | 8.86*
N=C1C(c2nc(-c3ccc(Cl)cc3)cs2)=C(O)CN1CCCN1CCOCC1 | 4.46* | -23.4% | -6.6% | >76.9
Cc1occc1-c1nnc(SCC(=O)Nc2ccccc2)n1CCc1ccccc1 | >57 | ? | ? | i
O=C(Nc1ccc(F)cc1)c1ccc(S(=O)(=O)NCC2CCCO2)cc1 (stereo unspecified) | >57 | 3.16µM* | ? | >76.9
